Measurements published in PubChem BioAssay.
Unmarked numbers belong to inactive results. Where a call stands in place of a potency, no number is given. For part of these data: Potency and affinity values are given separately. Calls of active or inactive are those of the source. Unless noted, how the calls were made is not given here.

Legend:
[1] = antimalarial activity against Dd2 strain (AID 2302;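 active means growth inhibition above 50% at the single 2 µM test dose, taken to imply half-maximal potency below 2 µM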); conditions: P. falciparum Dd2 in RBCs, LDH growth readout, 72 h; at 2 µM; hits give high values
[2] = HepG2 cytotoxicity, primary screen, cytotoxicity control for P. falciparum antimalarial project, cell-based, ATP luminescence (AID 2303;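 active means inhibition above 50%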); conditions: HepG2 viability, 24-48 h, at 10 µM, hits give high values
[3] = target: L-lactate dehydrogenase (Plasmodium falciparum (isolate CDC / Honduras)) (UniProt Q27743); test: PfLDH activity inhibition – cell lysate, 3D7 strain, counter-screen for P. falciparum growth inhibition project (AID 2304); conditions: P. falciparum 3D7 crude extract, LDH APAD/NBT absorbance; at 2 µM; hits give high values
[4] = inhibition of 3D7 malaria parasite growth – strain 3D7 (AID 2306); conditions: P. falciparum 3D7 erythrocytic growth, LDH absorbance, 72 h; at 2 µM; hits give high values
[5] = target: Calcium-dependent protein kinase 1 (Plasmodium falciparum (isolate 3D7)) (UniProt P62344); test: PfCDPK1 kinase inhibitors, biochemical, TCAMS library (AID 1159585; cut-off not given, nearly all actives have IC50 up to about 0.98 µM;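 further: inhibitors leave more ATP so luminescence rises with inhibition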); conditions: recombinant PfCDPK1, Kinase-Glo ATP depletion luminescence
[6] = target: Plasmodium falciparum protein kinase 6 (PK6, PF3D7_1337100) (UniProt Q8IDW1); test: PfPK6 kinase inhibitors, biochemical, TCAMS library (AID 1159586); conditions: recombinant PfPK6, Kinase-Glo ATP depletion luminescence
[7] = target: Protein kinase 7 (PK7), Plasmodium falciparum 3D7 (PF3D7_0213400) (UniProt Q7YTF7); test: inhibition of Plasmodium PK7 catalytic activity – biochemical, TCAMS antimalarial set, Kinase-Glo luminescence (AID 1159587); conditions: recombinant PfPK7, Kinase-Glo ATP depletion luminescence
[8] = target: Calcium-dependent protein kinase 4 (Plasmodium falciparum (isolate 3D7)) (UniProt Q8IBS5); test: PfCDPK4 kinase inhibitors, biochemical, TCAMS library (AID 1159588; cut-off not given, nearly all actives have IC50 up to about 0.91 µM); conditions: recombinant PfCDPK4, Kinase-Glo ATP depletion luminescence
Calcium-dependent protein kinase 4 (Plasmodium falciparum (isolate 3D7)), sequence (Q8IBS5 whole entry, looked up): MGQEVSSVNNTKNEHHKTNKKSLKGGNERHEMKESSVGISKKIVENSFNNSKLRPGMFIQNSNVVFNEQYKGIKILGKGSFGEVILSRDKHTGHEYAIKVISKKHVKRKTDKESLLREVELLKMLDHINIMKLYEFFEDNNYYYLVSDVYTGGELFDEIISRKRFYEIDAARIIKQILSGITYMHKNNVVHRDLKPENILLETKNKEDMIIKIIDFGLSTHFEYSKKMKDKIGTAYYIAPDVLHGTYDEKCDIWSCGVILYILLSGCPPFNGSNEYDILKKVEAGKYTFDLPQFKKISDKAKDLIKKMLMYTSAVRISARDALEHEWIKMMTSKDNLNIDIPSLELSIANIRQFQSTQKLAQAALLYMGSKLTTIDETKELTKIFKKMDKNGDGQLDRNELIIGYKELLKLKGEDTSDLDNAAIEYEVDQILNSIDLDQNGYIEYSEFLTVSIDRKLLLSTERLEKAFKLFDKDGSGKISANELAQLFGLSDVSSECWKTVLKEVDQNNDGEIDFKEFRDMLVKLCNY

Plasmodium falciparum protein kinase 6 (PK6, PF3D7_1337100), sequence (Q8IDW1 1-305): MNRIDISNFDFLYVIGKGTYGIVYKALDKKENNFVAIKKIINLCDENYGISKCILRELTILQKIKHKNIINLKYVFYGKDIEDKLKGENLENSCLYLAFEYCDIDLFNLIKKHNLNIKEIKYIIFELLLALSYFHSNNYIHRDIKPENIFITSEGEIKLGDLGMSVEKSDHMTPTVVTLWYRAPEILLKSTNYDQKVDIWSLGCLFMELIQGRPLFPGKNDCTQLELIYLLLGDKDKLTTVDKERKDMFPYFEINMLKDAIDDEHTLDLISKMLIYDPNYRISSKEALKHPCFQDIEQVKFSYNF
Calcium-dependent protein kinase 1 (Plasmodium falciparum (isolate 3D7)), sequence (P62344 whole entry, looked up): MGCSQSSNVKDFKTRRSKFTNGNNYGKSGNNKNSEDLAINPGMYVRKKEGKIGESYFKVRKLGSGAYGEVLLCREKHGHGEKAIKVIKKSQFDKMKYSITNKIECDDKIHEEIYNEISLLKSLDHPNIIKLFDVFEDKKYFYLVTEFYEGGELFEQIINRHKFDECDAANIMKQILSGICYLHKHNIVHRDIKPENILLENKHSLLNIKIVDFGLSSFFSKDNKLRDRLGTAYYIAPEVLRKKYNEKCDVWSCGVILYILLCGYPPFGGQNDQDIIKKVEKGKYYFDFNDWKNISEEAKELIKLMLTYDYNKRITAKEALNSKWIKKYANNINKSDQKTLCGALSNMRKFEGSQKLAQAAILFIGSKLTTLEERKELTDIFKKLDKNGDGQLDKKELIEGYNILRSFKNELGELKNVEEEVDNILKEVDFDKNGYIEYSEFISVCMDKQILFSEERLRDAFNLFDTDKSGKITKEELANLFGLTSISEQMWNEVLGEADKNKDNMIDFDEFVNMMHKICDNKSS
Protein kinase 7 (PK7), Plasmodium falciparum 3D7 (PF3D7_0213400), sequence (Q7YTF7 1-343): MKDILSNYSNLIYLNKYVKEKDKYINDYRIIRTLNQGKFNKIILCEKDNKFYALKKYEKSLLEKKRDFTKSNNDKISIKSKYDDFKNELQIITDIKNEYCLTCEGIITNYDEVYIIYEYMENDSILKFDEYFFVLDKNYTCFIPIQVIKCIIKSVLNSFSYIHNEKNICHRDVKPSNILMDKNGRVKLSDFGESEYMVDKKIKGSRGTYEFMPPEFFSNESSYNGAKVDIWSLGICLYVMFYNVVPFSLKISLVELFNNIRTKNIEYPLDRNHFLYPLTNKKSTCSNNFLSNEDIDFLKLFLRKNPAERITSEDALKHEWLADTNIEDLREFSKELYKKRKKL
L-lactate dehydrogenase (Plasmodium falciparum (isolate CDC / Honduras)), sequence (Q27743 whole entry, looked up): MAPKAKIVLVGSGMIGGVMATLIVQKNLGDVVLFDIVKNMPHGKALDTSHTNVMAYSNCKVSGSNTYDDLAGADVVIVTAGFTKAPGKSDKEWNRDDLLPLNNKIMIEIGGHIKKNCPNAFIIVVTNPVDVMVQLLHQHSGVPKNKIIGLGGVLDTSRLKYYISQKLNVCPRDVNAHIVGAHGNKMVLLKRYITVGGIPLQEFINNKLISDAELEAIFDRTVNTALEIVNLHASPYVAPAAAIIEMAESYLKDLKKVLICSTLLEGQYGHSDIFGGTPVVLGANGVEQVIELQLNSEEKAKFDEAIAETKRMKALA

| Structure (SMILES) | growth inhibition [1] | inhibition [2] | inhibition [3] [%] | growth inhibition [4] | outcome [5] | outcome [6] | outcome [7] | outcome [8] |
| --- | --- | --- | --- | --- | --- | --- | --- | --- |
| O=C(N[C@@H](Cc1ccccc1)C(=O)NC1CCCc2ccccc21)c1ccc(O)c(-c2cccc(C(F)(F)F)c2)c1 (some centres not stated) | 41% | -2% | -1 | 91% (active) | inactive | inactive | inactive | inactive |
| CCOc1cc2c(cc1OCC)C(c1cc(OC)c(O)cc1Cl)NCC2 (configuration not stated) | 97% (active) | 15% | -7 | 100% (active) | inactive | inactive | inactive | inactive |
| Cc1cc(C2CCN(CCCCNC(=O)c3ccc(-c4ccc(C(F)(F)F)cc4)cc3)CC2)c(C)cc1OCCOC1CCCCO1 (configuration not stated) | 5% | 30% | -7 | 95% (active) | inactive | inactive | inactive | inactive |
| CCOc1cc(C)ccc1C1CCN(CCCCNC(=O)c2coc(-c3ccc(Cl)cc3)c2)CC1 | 30% | 34% | -3 | 92% (active) | inactive | inactive | inactive | inactive |
| COc1cc2nccc(Nc3ccc4c(cnn4Cc4ccccc4F)c3)c2cc1OC | 91% (active) | 55% (active) | -8 | 101% (active) | inactive | inactive | inactive | inactive |
| O=C(Nc1ccc(N2CCNCC2)nc1)c1oc(-c2ccccc2)nc1C(F)(F)F | 62% (active) | 7% | 0 | 100% (active) | inactive | inactive | inactive | inactive |
| COC(=O)c1cccc(CNCc2cccc(-c3cccc(-c4nc5ccc(C(F)(F)F)cc5[nH]4)c3)c2)c1 | 69% (active) | 7% | 6 | 102% (active) | inactive | inactive | inactive | inactive |
| COc1cc(CNCCCCCCNCc2cc(OC)c(OC)c3ccccc23)c2ccccc2c1OC | 100% (active) | 100% (active) | -1 | 100% (active) | inactive | inactive | inactive | inactive |
| CC(C)Oc1ccc(C=CC(=O)Nc2noc3ccccc23)cc1 | 95% (active) | 2% | 4 | 96% (active) | inactive | inactive | inactive | inactive |
| CN1CCC(N2CCN(Cc3ccc(-c4ccc(-c5nc6ccc(F)cc6[nH]5)s4)cc3)CC2)CC1 | 100% (active) | 62% (active) | 3 | 100% (active) | inactive | inactive | inactive | inactive |
| O=C(Nc1cc(Cl)cc(Cl)c1)c1cc(Cl)c(=O)n(Cc2ccc(Cl)cc2)c1 | 57% (active) | 7% | 7 | 89% (active) | inactive | inactive | inactive | inactive |
| CCN1CCN(C(=O)NC(C(=O)N2CCCC(COc3ccc(Cc4ccccc4)cc3)C2)c2cccs2)C(=O)C1=O (configuration not stated) | 87% (active) | 12% | -6 | 95% (active) | inactive | inactive | inactive | inactive |
| CNC(=O)C1Cc2c([nH]c3ccc(Br)cc23)C2(CCN(CCc3ccccc3)CC2)N1 (configuration not stated) | 60% (active) | 15% | -2 | 101% (active) | inactive | inactive | inactive | inactive |
| CC(CN(C)C)C(=O)Nc1cccc(-c2ccc(-c3nc4ccc(F)cc4[nH]3)s2)c1 (configuration not stated) | 99% (active) | 3% | -6 | 100% (active) | inactive | inactive | inactive | inactive |
| CC(C)CNCc1ccc(-c2ccc(CN(C(=O)NCCc3ccccc3)C3CCN(Cc4ccccc4)CC3)cc2)cc1 | 62% (active) | 37% | -3 | 98% (active) | inactive | inactive | inactive | inactive |
| COc1ccc2nccc([C@@H](O)CN3CCC(NCc4ccc5scnc5c4)CC3)c2c1 | 93% (active) | 17% | -1 | 101% (active) | inactive | inactive | inactive | inactive |
| CCCOc1ccc(C(F)(F)F)cc1NC(=O)c1nc2nc(C)cc(C)n2n1 | 88% (active) | 7% | -4 | 90% (active) | inactive | inactive | inactive | inactive |
| OC(CNCc1ccccc1OCc1ccccc1)c1cccc(Cl)c1 (configuration not stated) | 100% (active) | -6% | 7 | 100% (active) | inactive | inactive | inactive | inactive |
| Cc1cc(=O)c(-c2ccc(OCCSc3ccc(C(F)(F)F)cn3)cc2)c(C)[nH]1 | 96% (active) | 2% | 7 | 97% (active) | inactive | inactive | inactive | inactive |
| O=S(=O)(c1cc(Cl)c(Cl)cc1Cl)N1CCCCC(c2ccc(C(F)(F)F)cc2)=N1 | 99% (active) | 9% | -1 | 98% (active) | inactive | inactive | inactive | inactive |

| Structure (SMILES) | growth inhibition [1] | inhibition [2] | inhibition [3] [%] | growth inhibition [4] | outcome [5] | outcome [6] | outcome [7] | outcome [8] |
| --- | --- | --- | --- | --- | --- | --- | --- | --- |
| O=C(Nc1ccc(-c2cccc(-c3nc4ccccc4[nH]3)c2)cc1)c1cnn2cccnc12 | 36% | 64% (active) | -1 | 99% (active) | inactive | inactive | inactive | inactive |
| CCOc1cc(C(=O)NC2CCN(Cc3ccccc3)CC2)ccc1-c1nc2ccc(Cl)cc2[nH]1 | 84% (active) | 10% | -6 | 101% (active) | inactive | inactive | inactive | inactive |
| Cc1cc(N[C@@H](CC(C)C)C(=O)NCCOc2ccccc2)nc(NCCc2ccccc2)n1 | 29% | 13% | -1 | 94% (active) | inactive | inactive | inactive | inactive |
| CC(C)[C@H]1C(=O)N(S(C)(=O)=O)[C@H]2CCN(C(=O)c3ccc(CN4CCCCC4)c([N+](=O)[O-])c3)[C@H]12 | 100% (active) | 10% | 3 | 100% (active) | inactive | inactive | inactive | inactive |
| CCNCc1ccc(-c2cc3ncnc(Nc4ccc(OCc5cccc(F)c5)c(Cl)c4)c3s2)[nH]1 | 74% (active) | 22% | 6 | 103% (active) | inactive | inactive | inactive | inactive |
| Cc1nnsc1C(=O)Nc1ccc(-c2cccc(-c3nc4ccc(C(F)(F)F)cc4[nH]3)c2)cc1 | 36% | 69% (active) | 2 | 97% (active) | inactive | inactive | inactive | inactive |
| COc1cc(OC)c(OC)cc1CN1CCC2(CC1)CN(Cc1ccc(Cl)c(Cl)c1)C(=O)O2 | 94% (active) | 8% | 3 | 90% (active) | inactive | inactive | inactive | inactive |
| Cc1cc(CNCCCCCNCc2ccc(Cl)cc2)ccc1O | -1% | 12% | -7 | 98% (active) | inactive | inactive | inactive | inactive |
| CCN(C)CCCn1c(N(C)C)nc2cc(-n3cnc4cc(-c5ccc(Cl)cc5)sc4c3=O)ccc21 | 12% | 83% (active) | 5 | 80% (active) | inactive | inactive | inactive | inactive |
| Clc1ccc(-c2cc(-c3csc(Nc4ccncc4)n3)on2)cc1 | 99% (active) | 1% | 3 | 100% (active) | inactive | inactive | inactive | inactive |
| Cc1c(Cl)cccc1S(=O)(=O)Nc1cccc(CCN2CCC(N3CCCCC3)CC2)c1 | 82% (active) | 38% | -1 | 101% (active) | inactive | inactive | inactive | inactive |
| Cc1ccc(NC(=O)N2CCCN(CCCCCNC(=O)/C=C/c3ccc(Cl)c(Cl)c3)CC2)cc1C | 4% | 62% (active) | 1 | 101% (active) | inactive | inactive | inactive | inactive |
| CCOC(=O)c1cc(C(=O)NCCCCN2CCC(c3cn(C)c4ccccc34)CC2)ccc1-c1ccc(C(F)(F)F)cc1 | 6% | 25% | -3 | 91% (active) | inactive | inactive | inactive | inactive |
| CN1c2ccccc2Sc2cc(CNCCSCCNCc3ccc4c(c3)Sc3ccccc3N4C)ccc21 | 44% | 58% (active) | 0 | 84% (active) | inactive | inactive | inactive | inactive |
| CNCCNCc1cccc(-c2ccc(-c3nc4ccc(C(F)(F)F)cc4[nH]3)s2)c1 | 85% (active) | 31% | 4 | 98% (active) | inactive | inactive | inactive | inactive |
| CCCN(CCC)C(=O)c1cc(C(=O)N[C@@H](Cc2ccccc2)[C@H](O)CNCc2cccc(OC)c2)cc(N2CCCCS2(=O)=O)c1 | 99% (active) | -1% | 4 | 97% (active) | inactive | inactive | inactive | inactive |
| COc1ccc2nccc([C@@H](O)CN3CC[C@H](NCc4nc5c(cc4F)SCC(=O)N5)[C@H](F)C3)c2c1 | 49% | 9% | -4 | 95% (active) | inactive | inactive | inactive | inactive |
| COc1ccc(C2CCN(CCCCNC(=O)c3ccc(NC(=O)c4ccc(Cl)cc4)cc3)C2)c(OC)c1 (configuration not stated) | -1% | 18% | 2 | 84% (active) | inactive | inactive | inactive | inactive |
| CCOc1cc(C(=O)N[C@@H](Cc2ccccc2)[C@H](O)CNCc2cc(OC)cc(OC)c2)cc(N2CCCCS2(=O)=O)c1 | 98% (active) | -2% | 5 | 100% (active) | inactive | inactive | inactive | inactive |
